Only some compounds are listed: those with a hit (about 27% of all), similar ones and a draw of the others.
CYP2C19 act – increases human CYP2C19 enzyme activity. P33261. AID 1025. activation factor at 5 µM. recombinant CYP2C19, luciferin-H EGE luminescence; hits give high values; 0 = fully inhibited enzyme, 1 = untreated enzyme. 96,000 tested, under 10 active;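 active means activation factor of at least 2 at 5 µM in the primary screen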
sEH activator – increases human soluble epoxide hydrolase activity | activation, % at 2 µM | purified human sEH enzymatic activity, activator screen | 0.04% of 91,000 active; in the data active means activation above about 37%
CYP2C19 inh – inhibitors of human CYP2C19. P33261. CYP2C19 Supersomes, luciferin-H EGE luminescence, 30 min. inhibition, % at 5 µM. 21% of 96,000 active;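 active means CYP2C19 inhibition above a set limit at 5 µM in the primary screen, cut at about 50% in these data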
CYP2C9 inhib – inhibitors of human CYP2C9 | AID 777 | 20% of 96,000 active | P11712 | CYP2C9 Supersomes, luciferin-H conversion, luminescence | inhibition, % at 5 µM;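 active means blocking of liver enzyme CYP2C9 beyond about 50% at 5 µM, limit read from the data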
Target sequence (P11712 whole entry, looked up): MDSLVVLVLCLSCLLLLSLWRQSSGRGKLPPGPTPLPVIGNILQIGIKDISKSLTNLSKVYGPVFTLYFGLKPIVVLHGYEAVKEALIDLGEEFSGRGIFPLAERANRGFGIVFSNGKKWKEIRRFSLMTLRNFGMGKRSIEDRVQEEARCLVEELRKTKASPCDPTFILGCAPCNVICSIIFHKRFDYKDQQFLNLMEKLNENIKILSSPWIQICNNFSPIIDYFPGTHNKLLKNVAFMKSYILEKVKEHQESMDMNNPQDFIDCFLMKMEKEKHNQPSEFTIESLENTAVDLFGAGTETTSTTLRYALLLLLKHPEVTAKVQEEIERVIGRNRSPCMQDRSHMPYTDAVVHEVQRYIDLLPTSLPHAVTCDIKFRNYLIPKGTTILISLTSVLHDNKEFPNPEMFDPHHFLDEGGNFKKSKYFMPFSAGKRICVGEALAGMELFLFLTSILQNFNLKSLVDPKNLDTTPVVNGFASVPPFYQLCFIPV
CYP2C9 act – CYP2C9 (human) activation | recombinant CYP2C9, luciferin-H conversion, luminescence; hits give high values; factor 1 = untreated enzyme, 0 = blocked | 1.4% of 96,000 active | activation factor at 5 µM;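 active means activation factor of 2 or more for CYP2C9 at a 5 µM dose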
sEH inh – blocks human soluble epoxide hydrolase activity | P34913 | recombinant human sEH enzymatic activity assay | inhibition, % at 2 µM | 0.34% of 91,000 active | AID 707; in the data active means inhibition above about 80%
Large screens that a line does not name were inactive.

O=[N+]([O-])c1ccccc1C1Nc2cccc3cccc(c23)N1	CYP2C19 inh 99.2, CYP2C9 inhib 69.5
O=C(Cn1c(CSc2ccccc2)nc2ccccc21)Nc1ccccc1	CYP2C19 inh 51, CYP2C9 inhib 74
CCOC(=O)c1ccc(NC(=O)CN(c2ccc(C)cc2)S(=O)(=O)c2c(C)nn(C)c2C)cc1	none
O=C(c1cc2sccc2n1Cc1ccc(F)cc1)N1CCCc2ccccc21	none (no result: CYP2C19 act, CYP2C19 inh, CYP2C9 inhib, CYP2C9 act)
CC(=O)c1c(C)cc(C)c(CSc2nc(C)cc(=O)[nH]2)c1C	none (no result: sEH activator, sEH inh)
COc1ccc(C(c2nnnn2C2CCCCC2)N2CCN(c3ccc(OC)cc3)CC2)cc1 (stereo unspecified)	CYP2C19 inh 72, CYP2C9 inhib 85
CC1=C(C(=O)OCC2CCCO2)C(c2ccc(C)o2)C2=C(CC(c3ccc(N(C)C)cc3)CC2=O)N1 (stereo unspecified)	CYP2C19 inh 56, CYP2C9 inhib 54
CCc1c(C)[nH]c2ccccc2c1=O	CYP2C9 act 4.7 (no result: sEH activator, sEH inh)
Cc1ccc(C(=O)CCNc2ccccc2)o1	none
COc1ccccc1-n1nnnc1SCC(=O)Nc1cc(C)on1	CYP2C19 inh 65
COc1ccc(OC)c(C(c2nnnn2Cc2ccccc2)N2CCN(C)CC2)c1 (stereo unspecified)	none
COc1ccc(NC(=S)NCc2ccco2)c(OC)c1	CYP2C19 inh 81
Cc1cc(N2C(=O)C(=O)/C(=C(/O)c3ccc(F)cc3)C2c2ccc(Cl)cc2)no1 (stereo unspecified)	CYP2C9 inhib 57
Nc1nnnn1/N=C/c1cccc(O)c1	none
CC1=C(C(=O)OCC2CCCO2)C(c2ccccc2OC(C)C)C2=C(CC(c3ccco3)CC2=O)N1 (stereo unspecified)	CYP2C19 inh 98, CYP2C9 inhib 81
Cc1nnc2ccc(N3CCN(c4cccc(C(F)(F)F)c4)CC3)nn12	none (no result: sEH activator, sEH inh)
CCOc1ccc(Cl)cc1S(=O)(=O)n1cnc2cc(C)c(C)cc21	CYP2C19 inh 91, CYP2C9 inhib 58
CCN(CC)C(=O)c1sc(NC(=O)C(Sc2ccccc2)c2ccccc2)c(C(=O)OC(C)C)c1C (stereo unspecified)	CYP2C9 inhib 84
CCc1cccc(NC(=O)CN(c2ccc(OC)cc2)S(=O)(=O)c2c(C)n[nH]c2C)c1	CYP2C19 inh 87.7, CYP2C9 inhib 78.5 (no result: sEH activator, sEH inh)
COC(=O)C(O)(CC(=O)Nc1ccc(C)c(F)c1)C(F)(F)F (stereo unspecified)	none
O=C(c1cn[nH]c1)c1cc(F)ccc1O	none
CSc1nc2[nH]c3c(c2c2ncnn12)CCCC3	none (no result: sEH activator, sEH inh)
COc1cccc(-n2c(SCC(=O)Nc3nccs3)nnc2-c2ccoc2C)c1	none (no result: CYP2C19 act, CYP2C19 inh, CYP2C9 inhib, CYP2C9 act)
CCc1ccc2[nH]c(=O)c(CN(Cc3ccccc3)Cc3nnnn3Cc3ccco3)cc2c1	none
CCCc1nnc(NC(=O)CCCC(=O)O)s1	none (no result: CYP2C19 act, CYP2C19 inh, CYP2C9 inhib, CYP2C9 act)
COc1cccc(OC)c1C(=O)N1CCN(S(=O)(=O)c2ccccc2)CC1	CYP2C19 inh 53.3, CYP2C9 inhib 73.8
O=C(NC(=S)Nc1ccc(Oc2ccccc2)cc1)c1ccc(Cl)cc1	none
COc1cccc(Cn2nnc(C(=O)Nc3cc(Cl)ccc3OC)c2N)c1	CYP2C9 act 2.1 (no result: sEH activator, sEH inh)
COc1ccc(-c2n[nH]c(C)c2-c2cc(OC)ccc2O)cc1	CYP2C19 inh 100.4, CYP2C9 inhib 91.3
O=C(Nc1ccc2c(c1)OCCO2)C1CCN(C(=O)c2ccccc2)CC1	none (no result: CYP2C9 inhib, CYP2C9 act)
Cc1c(NC(=O)c2cc(-c3cccs3)on2)c(=O)n(-c2ccccc2)n1C	none (no result: sEH activator, sEH inh)
CCOCCc1nnc(NC(=O)c2ccc(OC)c(OC)c2)s1	none
CCC1(C)C2(C#N)C(N)=NC(OC)(OC)C12C#N (stereo unspecified)	none
O=S(=O)(/C=C/c1ccccc1)Nc1ccc2c(c1)OCO2	CYP2C19 inh 100, CYP2C9 inhib 87
O=C(Nc1cccnc1)c1cc(-c2ccc3c(c2)OCO3)on1	none (no result: sEH activator, sEH inh)
COc1ccc(CCC(=O)N2CC(C)OC(C)C2)cc1 (stereo unspecified)	none
Cc1cnc(NC(=O)CSc2ccc(Cl)cc2)s1	CYP2C19 inh 69
CCOC(=O)CNC(=O)C(NC(=O)C1CCC(C)CC1)C(C)CC (stereo unspecified)	none (no result: sEH activator, sEH inh)
CC(C)(C)C(=O)Cn1ncc(NC2CC2)c(Br)c1=O	CYP2C19 inh 62
Cc1cccc(NC(=S)N(CCN(C)C)C(C)c2ccccn2)c1 (stereo unspecified)	none
Cc1noc(C)c1C(=O)OCC(=O)Nc1cc(Cl)ccc1Oc1ccccc1	CYP2C9 inhib 63
CC1=CC(=O)C(C(C)C)=C/C1=N/OC(=O)c1cccc([N+](=O)[O-])c1	CYP2C9 inhib 53
CCOc1ccc(OCC)c(NS(=O)(=O)c2cccc3nsnc23)c1	none (no result: sEH activator, sEH inh)
CCOC(=O)C1CCN(S(=O)(=O)c2c(C)[nH]c(=O)[nH]c2=O)CC1	none (no result: sEH activator, sEH inh)
CC(NC(=O)c1cc(-c2ccc3c(c2)OCO3)nc2ccccc12)C(C)(C)C (stereo unspecified)	CYP2C9 inhib 56
Cc1ccc(C(=O)N2CCN(Cc3ccc4c(c3)OCO4)CC2)o1	none
CCOCCCNC(=O)C(c1ccccc1)N(Cc1ccc2c(c1)OCO2)C(=O)CNC(C)=O (stereo unspecified)	none
Cc1ccc(C(=O)c2coc3c2C(=O)C(=O)c2ccccc2-3)cc1	CYP2C9 inhib 72.2
CCn1c(SC(C)C(=O)O)nnc1-c1cccnc1 (stereo unspecified)	none
COc1ccc(-c2csc(NC(=O)c3cccc(S(=O)(=O)N4CCN(C)CC4)c3)n2)cc1	none
CCNC(=S)NNC(=O)c1cc(CC(C)C)nc2ccccc12	CYP2C9 inhib 64
COc1cccc(C(=O)CN2C(=O)C(C)(C)Oc3ccc(C(=O)N4CCCCCC4)cc32)c1	CYP2C9 inhib 67 (no result: sEH activator, sEH inh)
O=C(C1CCC(N2C(=O)C3CC=CCC3C2=O)CC1)N1CCCCC1 (stereo unspecified)	none
O=C(c1ccc(F)cc1)C1CCN(C(=O)c2ccncc2)CC1	CYP2C19 inh 98, CYP2C9 inhib 97
Cn1c(SCC(=O)N(C2CCCCC2)C2CCCCC2)nnc1-c1cccs1	none
c1ccc2c(-c3nc4ncccc4o3)cccc2c1	CYP2C9 act 3.3
Clc1ccc2c(c1)C1OCCC1C(c1ccco1)N2 (stereo unspecified)	none
O=S(=O)(c1cc(Cl)ccc1Cl)N1CC2CCCN2c2ccc(C(F)(F)F)cc21 (stereo unspecified)	CYP2C9 inhib 81.5
COc1ccc(C)cc1NC(=O)CSc1nnc(CC(=O)Nc2cccc(C(F)(F)F)c2)n1C	none
Cc1ccccc1NC(=O)C1Cc2ccccc2C(=O)O1 (stereo unspecified)	CYP2C19 inh 71.0
COCCCNC(=O)CC(NS(=O)(=O)c1ccc(OC)cc1)c1ccc(OC)cc1 (stereo unspecified)	none
N#Cc1c(-c2cccs2)nc(SCC(=O)c2cccs2)[nH]c1=O	CYP2C9 inhib 98
Cc1ccc(NC(=O)C2(S(=O)(=O)c3ccc(C)cc3)CC2)cc1	none
COc1ccc(S(=O)(=O)N2CCN(C)CC2)cc1C	none
Cc1ccc(C(=O)CSc2nnc(CNc3ccc(C)cc3C)o2)cc1	none
Cc1ccc2c(c1)NCC(C(=O)NC1CCCCC1)O2 (stereo unspecified)	CYP2C19 inh 59
COc1ccc(NC(=O)C=C(C)C)cc1Cl	CYP2C19 inh 58
